Assay results as given in the supplement of paper PMC10849652.
Of roughly 7,900 targets only a part is listed; those with a hit were picked by preference. About 0.6% of all pairs of compound and target were hits.

How the values were obtained:
Experiment in all cases: log2 fold change, soluble protein after heating vs DMSO (PISA); higher = thermal stabilisation; K562 cells, 10 uM, 30 min; active = over 0.2 and 3.5 SD of the protein, either way, in both replicates (recomputed)
[1] = target: ZW10 (UniProt O43264)
Chain of ZW10 (O43264 whole entry, looked up): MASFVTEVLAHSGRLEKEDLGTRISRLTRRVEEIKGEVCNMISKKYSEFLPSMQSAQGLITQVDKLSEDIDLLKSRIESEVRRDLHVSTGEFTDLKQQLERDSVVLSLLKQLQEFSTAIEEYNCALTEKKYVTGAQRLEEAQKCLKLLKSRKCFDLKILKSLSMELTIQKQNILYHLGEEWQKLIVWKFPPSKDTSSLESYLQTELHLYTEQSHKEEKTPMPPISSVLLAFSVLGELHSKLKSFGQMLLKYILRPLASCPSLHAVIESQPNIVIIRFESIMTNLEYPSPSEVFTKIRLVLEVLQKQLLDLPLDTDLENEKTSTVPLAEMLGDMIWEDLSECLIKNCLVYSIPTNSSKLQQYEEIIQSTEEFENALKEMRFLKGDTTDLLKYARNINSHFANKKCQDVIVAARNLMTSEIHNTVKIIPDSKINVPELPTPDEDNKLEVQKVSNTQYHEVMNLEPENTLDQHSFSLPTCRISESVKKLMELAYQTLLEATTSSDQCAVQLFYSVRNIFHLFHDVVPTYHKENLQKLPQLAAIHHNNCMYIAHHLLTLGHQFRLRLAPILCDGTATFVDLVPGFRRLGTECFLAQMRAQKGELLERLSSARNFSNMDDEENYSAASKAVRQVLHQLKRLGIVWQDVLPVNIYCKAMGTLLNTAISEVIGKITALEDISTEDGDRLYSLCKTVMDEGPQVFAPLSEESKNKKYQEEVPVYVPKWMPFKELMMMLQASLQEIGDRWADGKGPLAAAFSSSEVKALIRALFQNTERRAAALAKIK
Procedure, shortened: (§1)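 Quantification of soluble protein used TMTpro 16plex LC-MS/MS, with channel sums equalised. Samples were the supernatant after 21,000xg for 90 min of pooled aliquots from K562 cells (2×10^6 cells/mL) treated with 10 μM compound for 30 min, heated for 3 min over 48°C-58°C, and extracted in PBS with 0.5% NP-40 at 4°C. Values, from duplicates, describe thermal stability against control samples on a log2 fold-change scale.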

[2] = target: ZWILCH (UniProt Q9H900)
Chain of ZWILCH (Q9H900 whole entry, looked up): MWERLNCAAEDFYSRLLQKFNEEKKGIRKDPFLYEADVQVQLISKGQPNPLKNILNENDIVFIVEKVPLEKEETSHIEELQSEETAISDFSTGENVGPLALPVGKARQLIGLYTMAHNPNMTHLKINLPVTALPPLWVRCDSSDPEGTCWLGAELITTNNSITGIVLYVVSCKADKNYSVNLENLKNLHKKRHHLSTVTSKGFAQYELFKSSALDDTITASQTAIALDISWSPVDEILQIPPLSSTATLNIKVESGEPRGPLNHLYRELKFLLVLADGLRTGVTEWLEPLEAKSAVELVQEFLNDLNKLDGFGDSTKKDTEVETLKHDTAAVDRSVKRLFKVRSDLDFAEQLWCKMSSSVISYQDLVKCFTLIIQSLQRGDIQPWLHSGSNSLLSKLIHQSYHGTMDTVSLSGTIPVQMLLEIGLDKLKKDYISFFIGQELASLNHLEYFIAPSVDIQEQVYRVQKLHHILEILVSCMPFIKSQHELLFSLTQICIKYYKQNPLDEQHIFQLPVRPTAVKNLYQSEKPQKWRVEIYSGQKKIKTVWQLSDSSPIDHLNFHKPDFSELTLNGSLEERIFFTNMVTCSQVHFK
Procedure, shortened: as §1

[3] = target: ZYG11B (UniProt Q9C0D3)
Chain of ZYG11B (Q9C0D3 whole entry, looked up): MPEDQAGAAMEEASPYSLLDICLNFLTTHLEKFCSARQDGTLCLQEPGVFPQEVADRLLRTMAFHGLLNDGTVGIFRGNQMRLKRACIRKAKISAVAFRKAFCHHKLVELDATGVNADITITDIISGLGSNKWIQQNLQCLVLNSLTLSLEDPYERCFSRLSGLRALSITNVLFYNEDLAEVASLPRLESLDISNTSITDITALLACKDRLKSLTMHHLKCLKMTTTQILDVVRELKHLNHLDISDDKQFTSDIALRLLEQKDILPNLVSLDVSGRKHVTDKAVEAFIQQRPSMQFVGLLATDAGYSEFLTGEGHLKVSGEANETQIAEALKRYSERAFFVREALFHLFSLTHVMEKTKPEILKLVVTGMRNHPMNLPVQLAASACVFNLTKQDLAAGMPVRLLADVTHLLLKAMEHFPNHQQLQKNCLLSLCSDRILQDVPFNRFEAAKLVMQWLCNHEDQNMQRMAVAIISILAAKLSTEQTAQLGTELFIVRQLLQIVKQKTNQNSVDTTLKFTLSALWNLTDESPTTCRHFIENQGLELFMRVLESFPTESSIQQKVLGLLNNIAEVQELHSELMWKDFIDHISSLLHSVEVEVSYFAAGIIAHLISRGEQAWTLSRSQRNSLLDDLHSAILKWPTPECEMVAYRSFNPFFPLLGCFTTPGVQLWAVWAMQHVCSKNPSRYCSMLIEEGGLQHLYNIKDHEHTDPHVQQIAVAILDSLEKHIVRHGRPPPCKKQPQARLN
Procedure, shortened: as §1

Measured: log2 fold change

Cc1nc(Nc2ncc(C(=O)Nc3c(C)cccc3Cl)s2)cc(N2CCN(CCO)CC2)n1 [dasatinib]
inactive: [1] -0.124 | [2] -0.05 | [3] -0.017

CC(C)c1cnn2c(NCc3ccccc3)cc(NCCCCCCN)nc12
inactive: [1] -0.213 | [2] -0.107 | [3] 0.058

Cc1cccc(-c2[nH]c(C(C)(C)C)nc2-c2ccc3nccnc3c2)n1
inactive: [1] 0.006 | [2] 0 | [3] -0.039

CO[C@H]1C[C@@H]2CC[C@@H](C)[C@@](O)(O2)C(=O)C(=O)N2CCCC[C@H]2C(=O)O[C@H]([C@H](C)C[C@@H]2CC[C@H](n3cnnn3)[C@H](OC)C2)CC(=O)[C@H](C)/C=C(\C)[C@@H](O)[C@@H](OC)C(=O)[C@H](C)C[C@H](C)/C=C/C=C/C=C/1C [zotarolimus]
inactive: [1] 0.023 | [2] 0.046 | [3] 0.024

Cn1c2cc(S(C)=O)sc2c2cnn(Cc3cccc(N)c3)c(=O)c21 (stereo unspecified)
inactive: [1] 0.115 | [2] -0.04 | [3] -0.053

CCCCN(Cc1ccc(C(=O)NO)cc1)C(=O)Nc1ccccc1 [Nexturastat A]
inactive: [1] 0.093 | [2] -0.008 | [3] -0.011

Cc1nc(Nc2n[nH]c3c2CN(C(=O)N[C@H](CN(C)C)c2ccccc2)C3(C)C)c2sccc2n1
inactive: [1] -0.11 | [2] -0.042 | [3] 0.026

CC(C)C[C@@H](C=O)NC(=O)[C@H](CC(C)C)NC(=O)[C@H](CC(C)C)NC(=O)OCc1ccccc1
inactive: [1] 0.007 | [2] 0.079 | [3] 0.042

O=C(O)c1ccc2c(c1)nc(Nc1cccc(Cl)c1)c1ccncc12 [silmitasertib]
inactive: [1] 0.083 | [2] 0.059 | [3] 0

CCn1cc(-c2ccnc3[nH]c(-c4cccc(CN(C)C)c4)cc23)c(-c2ccc(NC(=O)N(C)C)cc2)n1
inactive: [1] 0.022 | [2] 0.01 | [3] -0.085

C[C@H](Nc1ncnc2nc[nH]c12)c1cc2cccc(Cl)c2c(=O)n1-c1ccccc1 [duvelisib]
inactive: [1] -0.002 | [2] 0.044 | [3] 0.062

Cc1ccc2c(=O)c3ccccc3n(CCCN)c2c1C
inactive: [1] 0.013 | [2] 0.013 | [3] 0.009

CC[C@H](C)[C@H](NC(=O)[C@H]([C@@H](C)CC)N(C)C(C)=O)C(=O)N[C@H](C(=O)N[C@@H](CC(C)C)C(=O)[C@@]1(C)CO1)[C@@H](C)O [epoxomicin]
inactive: [1] -0.046 | [2] 0.013 | [3] 0.123

NC(=O)Nc1cc(-c2cccc(F)c2)sc1C(=O)N[C@H]1CCCNC1
inactive: [1] -0.021 | [2] 0 | [3] -0.033

Fc1ccc(Cl)cc1-c1nc(Nc2ccncc2)c2nccnc2n1
inactive: [1] -0.04 | [2] -0.013 | [3] 0.013

COc1cc2ncnc(Nc3ccc(F)c(Cl)c3)c2cc1OCCCN1CCOCC1 [gefitinib]
inactive: [1] 0.135 | [2] 0.125 | [3] 0.042

COc1cc(Nc2ncc3c(n2)-c2ccc(Cl)cc2C(c2c(F)cccc2OC)=NC3)ccc1C(=O)O [alisertib]
inactive: [1] 0.031 | [2] -0.024 | [3] -0.155

O=C1NC(=O)C(c2cnc3ccccn23)=C1c1cn2c3c(cc(F)cc13)CN(C(=O)N1CCCCC1)CC2
inactive: [1] 0.054 | [2] 0.051 | [3] 0.019

CN1CCC(CNc2ccc3ncc(-c4cccc(OC(F)(F)F)c4)n3n2)CC1
inactive: [1] -0.108 | [2] -0.085 | [3] -0.113

c1cc(OCCN2CCCCC2)cc(-c2n[nH]c3ccc(-c4nnc[nH]4)cc23)c1
inactive: [1] -0.016 | [2] -0.048 | [3] 0.002

O=C(Nc1cccc(Nc2ncc(Br)c(NCCc3cnc[nH]3)n2)c1)N1CCCC1
inactive: [1] -0.018 | [2] 0.029 | [3] -0.026

CC[C@@H]1C(=O)N(C)c2cnc(Nc3ccc(C(=O)NC4CCN(C)CC4)cc3OC)nc2N1C1CCCC1
inactive: [1] -0.197 | [2] -0.078 | [3] -0.031
